We go through nine molecules from PubChem BioAssay (NCI).

The panel holds about 79,000 compounds, 15% with a hit somewhere; the sample as a whole holds those more often. A number with no mark means an inactive call. Calls of active or inactive are those of the source. Rule as the data show it: active = growth inhibition above about 70%; inactive = the rest.

Assay [1] can be described thus: NCI Yeast Anticancer Drug Screen. Data for the rad50 strain (AID 155).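 Also: 0% = growth of vehicle-only cultures of the same strain.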 The conditions noted are these: S. cerevisiae rad50 strain growth inhibition, stronger effect = higher value. In short, it runs like this:
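DNA repair mutant yeast, compound exposure, growth read-out; inhibition is taken relative to vehicle.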

Assay [2] can be described thus: NCI Yeast Anticancer Drug Screen. Data for the mec2-1 strain (AID 157). The settings on record: S. cerevisiae mec2-1 strain, stronger effect = higher value. Summed up: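 Each compound was tested on mec2-1 yeast, a strain altered in DNA damage repair or cell cycle control. Growth inhibition is reported relative to vehicle.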
Assay [3] in a line: NCI Yeast Anticancer Drug Screen. Data for the sgs1 mgt1 strain (AID 161).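 Also: 0% = growth of cultures given vehicle only.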 The conditions noted are these: S. cerevisiae sgs1 mgt1 strain, stronger effect = higher value. In short, it runs like this:
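Genetically altered yeast, compound exposure, growth inhibition relative to vehicle.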

Assay [4] in a line: NCI Yeast Anticancer Drug Screen. Data for the cln2 rad14 strain (AID 165).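 Also: 0% = growth equal to vehicle treated cultures.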 The conditions noted are these: S. cerevisiae cln2 rad14 strain, stronger effect = higher value. Summed up:
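Test compounds were added to cln2 rad14 yeast cultures; inhibition of growth was then determined by comparison with vehicle treatment.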

A short description of assay [5]: NCI Yeast Anticancer Drug Screen. Data for the bub3 strain (AID 167). The settings on record: S. cerevisiae bub3 mutant strain, stronger effect = higher value. In short, it runs like this: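 In this screen, a yeast mutant lacking normal mitotic checkpoint function is challenged with compound. Relative growth versus vehicle gives the inhibition value.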
Assay [6] in a line: NCI Yeast Anticancer Drug Screen. Data for the mlh1 rad18 strain (AID 175). The settings on record: S. cerevisiae mlh1 rad18 strain growth inhibition, stronger effect = higher value. In short, it runs like this:
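Inhibition values reflect reduced growth of mutant yeast versus vehicle-treated controls following compound exposure; the mutations affect DNA damage repair.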

[7] abbreviates: at 5.0 µM (retest, dose inferred, filed as 0.5).
The mark [8] stands for this setting: at 50.0 µM (retest, dose inferred, filed as 5.0).

Turning to `CC1CC[N-]CC1.CC1CC[N-]CC1.CC1CC[N-]CC1.CC1CC[N-]CC1.CS(C)=O.CS(C)=O.[Cl-].[Cl-].[Cl-].[Cl-].[Pt+4].[Rh+3]`, the growth inhibition in assay [1] (setting [7]) was 65%; in assay [1] (setting [8]), 96% (active); in assay [1] (at 50.0 µM), 95.5% (active); in assay [2] (setting [7]) it was 58%; in assay [2] (setting [8]) it was 98% (active); in assay [2] (at 50.0 µM) it was 96.8% (active). Further, the growth inhibition in assay [3] (setting [7]) is 66%; in assay [3] (setting [8]) it was 98% (active); in assay [3] (at 50.0 µM), 96.3% (active); in assay [4] (setting [7]), 44%; in assay [4] (setting [8]), 97% (active); in assay [4] (at 50.0 µM), 89.3% (active). The growth inhibition in assay [5] (setting [7]) is 52%; in assay [5] (setting [8]), 96% (active); in assay [5] (at 50.0 µM), 97.9% (active); in assay [6] (setting [7]), 69%; in assay [6] (setting [8]) it was 97% (active); in assay [6] (at 50.0 µM) it was 97% (active).

Regarding `COCCCNC(=S)N/N=C/c1cc(Cl)cc(Cl)c1O`, the growth inhibition was 21% in assay [1] (setting [7]); 75% (active) in assay [1] (setting [8]); 92.5% (active) in assay [1] (at 50.0 µM); 15% in assay [2] (setting [7]); 81% (active) in assay [2] (setting [8]); 89.3% (active) in assay [2] (at 50.0 µM). For the same molecule, the growth inhibition was 27% in assay [3] (setting [7]); 94% (active) in assay [3] (setting [8]); 93.6% (active) in assay [3] (at 50.0 µM); 10% in assay [4] (setting [7]); 77% (active) in assay [4] (setting [8]); 48.7% in assay [4] (at 50.0 µM). The growth inhibition in assay [5] (setting [7]) was 4%; in assay [5] (setting [8]) it was 83% (active); in assay [5] (at 50.0 µM), 80.7% (active); in assay [6] (setting [7]) it was 13%; in assay [6] (setting [8]), 93% (active); in assay [6] (at 50.0 µM), 85.2% (active).

As for `O=C(Nc1ccccc1F)C(Br)C(Br)c1ccccc1` (configuration not stated), the growth inhibition is 6% in assay [1] (setting [7]); 97% (active) in assay [1] (setting [8]); 98.6% (active) in assay [1] (at 50.0 µM); 8% in assay [2] (setting [7]); 90% (active) in assay [2] (setting [8]); 99% (active) in assay [2] (at 50.0 µM). In addition, the growth inhibition in assay [3] (setting [7]) is 23%; in assay [3] (setting [8]) it was 97% (active); in assay [3] (at 50.0 µM) it was 99.4% (active); in assay [4] (setting [7]), 6%; in assay [4] (setting [8]), 36%; in assay [4] (at 50.0 µM), 99.1% (active). Besides, the growth inhibition in assay [5] (setting [7]) was -1%; in assay [5] (setting [8]) it was 95% (active); in assay [5] (at 50.0 µM) it was 99% (active); in assay [6] (setting [7]), 29%; in assay [6] (setting [8]), 95% (active); in assay [6] (at 50.0 µM), 98.9% (active).

In the case of `CC(=O)ON=C1C=CC(=C(C#N)c2ccccc2)C=C1`, the growth inhibition is 44% in assay [1] (setting [7]); 99% (active) in assay [1] (setting [8]); 97.2% (active) in assay [1] (at 50.0 µM); 41% in assay [2] (setting [7]); 100% (active) in assay [2] (setting [8]); 99.1% (active) in assay [2] (at 50.0 µM). The growth inhibition was 46% in assay [3] (setting [7]); 100% (active) in assay [3] (setting [8]); 64.1% in assay [3] (at 50.0 µM); 88% (active) in assay [4] (setting [7]); 100% (active) in assay [4] (setting [8]); 98.2% (active) in assay [4] (at 50.0 µM). The growth inhibition in assay [5] (setting [7]) is 72% (active); in assay [5] (setting [8]), 100% (active); in assay [5] (at 50.0 µM), 66.3%; in assay [6] (setting [7]), 49%; in assay [6] (setting [8]), 99% (active); in assay [6] (at 50.0 µM), 99.5% (active).

As to `O=C(CNC(=O)OCc1ccccc1)Oc1ccc([N+](=O)[O-])cc1`, the growth inhibition was -9% in assay [1] (setting [7]); -1% in assay [1] (setting [8]); 22.1% in assay [1] (at 50.0 µM); -1% in assay [2] (setting [7]); 38% in assay [2] (setting [8]); 58.4% in assay [2] (at 50.0 µM). Also, the growth inhibition in assay [3] (setting [7]) was 3%; in assay [3] (setting [8]) it was 7%; in assay [3] (at 50.0 µM), 48.6%; in assay [4] (setting [7]) it was -42%; in assay [4] (setting [8]), -56%; in assay [4] (at 50.0 µM) it was -60.2%. In addition, the growth inhibition in assay [5] (setting [7]) is -5%; in assay [5] (setting [8]), 0%; in assay [5] (at 50.0 µM), 64.2%; in assay [6] (setting [7]), 12%; in assay [6] (setting [8]), 36%; in assay [6] (at 50.0 µM), 73.7% (active).

For `Cc1c2ccccc2c(C)c2c1ccc1ccccc12`, the growth inhibition in assay [1] (setting [7]) was 73% (active); in assay [1] (setting [8]), 91% (active); in assay [1] (at 50.0 µM), 96.8% (active); in assay [2] (setting [7]) it was 93% (active); in assay [2] (setting [8]), 91% (active); in assay [2] (at 50.0 µM) it was 97.5% (active). For the same molecule, the growth inhibition in assay [3] (setting [7]) is 93% (active); in assay [3] (setting [8]), 94% (active); in assay [3] (at 50.0 µM), 97.7% (active); in assay [4] (setting [7]), 60%; in assay [4] (setting [8]), 91% (active); in assay [4] (at 50.0 µM), 83.4% (active). The growth inhibition in assay [5] (setting [7]) was 81% (active); in assay [5] (setting [8]) it was 93% (active); in assay [5] (at 50.0 µM) it was 94.3% (active); in assay [6] (setting [7]), 93% (active); in assay [6] (setting [8]), 91% (active); in assay [6] (at 50.0 µM), 98.1% (active).

On to `CCOC(=O)C(C(C)=O)C1=C(Cl)C(=O)c2ccccc2C1=O` (configuration not stated), for which the growth inhibition in assay [1] (setting [7]) was 94% (active); in assay [1] (setting [8]) it was 100% (active); in assay [1] (at 50.0 µM), 99.3% (active); in assay [2] (setting [7]), 89% (active); in assay [2] (setting [8]) it was 100% (active); in assay [2] (at 50.0 µM) it was 99.5% (active). For the same molecule, the growth inhibition in assay [3] (setting [7]) was 96% (active); in assay [3] (setting [8]), 100% (active); in assay [3] (at 50.0 µM), 99.5% (active); in assay [4] (setting [7]) it was 77% (active); in assay [4] (setting [8]), 100% (active); in assay [4] (at 50.0 µM), 89.7% (active). Further, the growth inhibition in assay [5] (setting [7]) was 96% (active); in assay [5] (setting [8]) it was 100% (active); in assay [5] (at 50.0 µM), 97.5% (active); in assay [6] (setting [7]) it was 84% (active); in assay [6] (setting [8]), 99% (active); in assay [6] (at 50.0 µM), 99.3% (active).

Take `O=C(O)C(Br)C(Br)c1ccccc1[N+](=O)[O-]` (configuration not stated): the growth inhibition in assay [1] (setting [7]) was 15%; in assay [1] (setting [8]), 81% (active); in assay [1] (at 50.0 µM) it was 96.5% (active); in assay [2] (setting [7]) it was 8%; in assay [2] (setting [8]) it was 60%; in assay [2] (at 50.0 µM) it was 89% (active). In addition, the growth inhibition is 20% in assay [3] (setting [7]); 79% (active) in assay [3] (setting [8]); 95% (active) in assay [3] (at 50.0 µM); 21% in assay [4] (setting [7]); 72% (active) in assay [4] (setting [8]); 77.2% (active) in assay [4] (at 50.0 µM). For the same molecule, the growth inhibition is 3% in assay [5] (setting [7]); 79% (active) in assay [5] (setting [8]); 96% (active) in assay [5] (at 50.0 µM); 11% in assay [6] (setting [7]); 85% (active) in assay [6] (setting [8]); 92% (active) in assay [6] (at 50.0 µM).

Take `O=C(C(Oc1ccc(Cl)cc1)Oc1ccc(Cl)cc1)N(O)c1ccccc1OCc1ccccc1`: the growth inhibition was 14% in assay [1] (setting [7]); 49% in assay [1] (setting [8]); 66.8% in assay [1] (at 50.0 µM); 3% in assay [2] (setting [7]); 39% in assay [2] (setting [8]); 63% in assay [2] (at 50.0 µM). The growth inhibition in assay [3] (setting [7]) is 18%; in assay [3] (setting [8]) it was 45%; in assay [3] (at 50.0 µM), 69.5%; in assay [4] (setting [7]), -13%; in assay [4] (setting [8]), 49%; in assay [4] (at 50.0 µM) it was 53.6%. Further, the growth inhibition in assay [5] (setting [7]) is 6%; in assay [5] (setting [8]) it was 57%; in assay [5] (at 50.0 µM), 47.9%; in assay [6] (setting [7]) it was 11%; in assay [6] (setting [8]), 45%; in assay [6] (at 50.0 µM) it was 71.5% (active).
